Only some compounds are listed: those with a hit (about 19% of all), similar ones and a draw of the others.
KB-3-1 tox – KB-3-1 parental cell cytotoxicity; KB-3-1 viability, CellTiter-Glo ATP luminescence, 72 h; Potency, µM (top dose mostly 46.1 µM), hits mostly cytotoxic; hit rate 1.4% among 400,000; AID 1347075; also: nearly all actives have a fitted effect of over 60% in size
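KB-3-1 cells, DMEM (no phenol red) + 10% FBS; compound by pin transfer, 72 h, 37 °C. Readout: CellTiter-Glo luminescence after 10 min. Data normalized, curve-fitted.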
HT1080NT lethal – kills 2HG-producing HT-1080-NT fibrosarcoma cells | HT-1080-NT fibrosarcoma viability, CellTiter-Glo ATP luminescence, 48 h | hit rate 1.6% among 360,000 | Potency, µM (highest dose often 46.1 µM), hits mostly cytotoxic;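 also: NT is the 2HG producing partner of a matched IDH1 knockdown line; nearly all actives have a fitted effect of over 55% in size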
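Viability by CellTiter-Glo luminescence after 48 h compound exposure at 37C of HT-1080-NT cells (750/well, RPMI, 5% FBS). % activity scaled between DMSO wells and medium-only wells, then curve-fitted and categorized by curve class.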
HT1080 IDH1KD tx – kills HT-1080 cells with IDH1 knockdown; Potency, µM (doses to about 46.1 µM), hits mostly cytotoxic; hit rate 2% among 360,000; AID 686971; HT-1080 IDH1 knockdown viability, ATP luminescence, 48 h
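In this qHTS, HT-1080 cells depleted of IDH1 are exposed for 48 h at 37 °C to compound titrations. Toxicity is scored from CellTiter-Glo luminescence, with DMSO as full viability and medium alone as none.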
TDP1 cell noCPT – qHTS for Inhibitors of human tyrosyl-DNA phosphodiesterase 1 (TDP1): qHTS in cells in absence of CPT | DT40 Tdp1-/- hTDP1 cells, no CPT, ATP luminescence, 48 h | Potency, µM (highest dose often 46.2 µM), hits mostly inhibitors | hit rate 15% among 420,000; also: nearly all actives have a fitted effect of over 55% in size
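Cells were dispensed at 400 per well, compounds added by pin tool, plates incubated ≥48 hr at 37 °C, then CellTiter-Glo added for 30 min at room temperature before luminescence reading. Line: DT40 Tdp1-/- complemented with hTDP1; camptothecin omitted.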
KB-V1 cytotox – kills drug-selected multidrug resistant KB-V1 cells | KB-V1 MDR cells viability, CellTiter-Glo, 72 h | Potency, µM (highest dose often 46.1 µM), actives largely listed as cytotoxic | hit rate 3.4% among 400,000; also: nearly all actives have a fitted effect of over 60% in size
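KB-V1 MDR subline cells in DMEM (phenol-red free, 10% FBS) exposed to compounds in qHTS concentration series for 72 h at 37 degrees C. Viability read by CellTiter-Glo luminescence; concentration-effect curves fitted after normalization and correction.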
TDP1 cell CPT – DT40-hTDP1 cell growth loss with CPT. hit rate 12% among 420,000. Potency, µM (series often up to 46.2 µM), usual class: inhibitors. chicken DT40 Tdp1-/-;hTDP1 cells + 20 nM CPT, ATP luminescence, 48 h. AID 686979; also: nearly all actives have a fitted effect of over 55% in size
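Cell growth measured by CellTiter-Glo luminescence after a minimum 48 h, 37 C compound exposure with 20 nM CPT in Tdp1-knockout DT40 cells stably expressing hTDP1, seeded 400/well; qHTS titration format.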
Hits are given with their value; . = inactive; ? = inconclusive; / = no result shown; [ ] = dose if it differs, or a comment. Calls follow the shape of the dose curve; as a rule, active = well fitted curve in the direction sought with a large enough effect; inconclusive = small, poorly fitted or top-dose-only effect, or another doubt; inactive = no such curve, though single readings can be large; an effect the other way counts as inactive or inconclusive.

SMILES | KB-3-1 tox | HT1080NT lethal | HT1080 IDH1KD tx | TDP1 cell noCPT | KB-V1 cytotox | TDP1 cell CPT
O=C(Nc1ccc(N2CCN(C(=O)c3ccco3)CC2)c(Cl)c1)c1cccnc1 | . | . | . | ? | . | ?
CCCCCCCCCCCC(=O)OC[C@@H](O)C1OC[C@H](O)[C@H]1O (stereo partly specified) | / | / | / | . | / | .
Cc1ccc(-n2ncc3c(N(CCO)Cc4ccccc4)ncnc32)cc1 | . | / | / | 8.2µM | . | 12µM
CCOC(=O)C1=CCC(C(C)(C)C)N(S(=O)(=O)c2ccc(C)cc2)C1 (stereo unspecified) | . | . | . | ? | . | ?
C=CCn1c(SCC(=O)Nc2c(C)n(C)n(-c3ccccc3)c2=O)nc2sc(C)c(C)c2c1=O | . | . | . | ? | . | .
CCc1cccc(CC)c1NC(=O)CN1C2CCCC1CC(NC(=O)Nc1cccc(OC)c1)C2 (stereo unspecified) | ? | ? | ? | ? | 21µM | 18µM
CCOc1ccc(NC(=O)c2oc3ccccc3c2NC(=O)Cc2cccc(C)c2)cc1 | . | / | / | ? | . | .
COC(=O)NC(=S)Nc1ccc(Oc2ccc(Cl)cc2)c(Cl)c1 | . | ? | . | ? | . | ?
COC(=O)/C(=C(/F)Sc1cc(C)c(O)c(C)c1)C(F)(F)F | ? | .[9.24 µM] | ? | 7.31µM | . | 10.3µM
C/C(=N\Nc1nc(-c2cc(C)ccc2C)cs1)c1cc2ccccc2oc1=O | . | . | . | . | . | .
Cc1ccc(-c2csc3ncnc(Cl)c23)cc1 | . | . | . | ? | ? | .
O=C(NC1CC1)C1CCN(S(=O)(=O)c2cc([N+](=O)[O-])ccc2Cl)CC1 | ? | .[9.24 µM] | . | . | ? | .
CNC(=O)c1ccc(-c2sc3nc(N4CCOCC4)c4c(c3c2N)CC(C)(C)OC4)o1 | . | . | . | 18µM | ? | 21µM
O=c1[nH]c(=S)[nH]cc1Oc1ccccc1 | . | . | . | . | . | .
Cc1ccc(S(=O)(=O)Nc2ccc(Nc3nccn4c(-c5ccc6ccccc6c5)cnc34)cc2)cc1 | . | . | . | ? | 12µM | ?
CCc1ccc(-n2c(N3CCN(c4ccc(F)cc4)CC3)nc3ccccc3c2=O)cc1 | / | / | / | 12µM | / | 23µM
CC(C)c1ccc(O)c(NC(=S)NC(=O)c2cccnc2)c1 | . | ? | ? | 18.4µM | ? | 4.61µM
O=C(CSc1nc2ccccc2s1)N1N=C(c2cccs2)CC1c1ccc(F)cc1 (stereo unspecified) | . | . | . | ? | ? | ?
COc1ccc(Cl)cc1C(=O)CSc1nnnn1C1CCCC1 | . | . | . | 18µM | ? | 16µM
O=c1[nH]c(Cc2ccc(Cl)cc2)nc2ccccc12 | . | . | . | . | . | .
CNC(=S)N1N=C(c2ccccc2)CC1c1ccc(OC)c(OC)c1 (stereo unspecified) | . | . | . | . | . | .
CCn1c(=O)c(=O)n(CC)c2cc(N3CCCCC3)c(NC(=O)c3ccc(OC)c(OC)c3)cc21 | . | / | / | 9.2µM | . | 13µM
Cc1ccc(N(C)S(=O)(=O)c2cccc(C(=O)N(C)Cc3cnn(-c4ccccc4)c3)c2)cc1 | . | . | ? | ? | 5.8µM | ?
Cc1ccc(OCc2nnc(SCC(=O)c3cccc([N+](=O)[O-])c3)n2C)cc1 | . | . | . | ? | . | ?
CCOC(=O)c1c(NC(=O)C2COc3ccccc3O2)sc2c1CC(C)(C)NC2(C)C (stereo unspecified) | ? | ? | 16.4µM | 11.6µM | . | 13µM
O=C(Nc1cccc(Cl)c1Cl)C1CCN(C(=O)c2cccs2)CC1 | . | . | . | . | . | .
